Only some compounds are listed: those with a hit (about 1.5% of all), similar ones and a draw of the others.
TrxR1 inh = blocks rat thioredoxin reductase 1. O89049. recombinant rTrxR1, NADPH fluorescence consumption, selenite substrate. Potency, µM (titrated, usually from 114 µM), for inactives: at the highest dose activity change, negative = inhibition, hits mostly inhibitors. hit rate 1% among 390,000. AID 588453; also: potency is read from the fitted curve at half-maximal effect; nearly all actives have a fitted effect of over 65% in size
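Rat TrxR1 (90 nM in the dispensed reagent) was pre-reduced with 400 uM NADPH for 5 min at room temperature, then incubated with compound for 15 min. After 400 uM selenite was added, NADPH fluorescence (Ex 340/Em 450 nm) was followed for 8 min.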
USP1 inh = blocks the human USP1/UAF1 deubiquitinase complex. O94782. AID 743255. recombinant USP1/UAF1, Ub-Rhodamine cleavage fluorescence. Potency, µM (top dose mostly 57.1 µM), for inactives: at the highest dose activity change, negative = inhibition, actives largely listed as inhibitors. hit rate 0.23% among 390,000; also: potency is read from the fitted curve at half-maximal effect; nearly all actives have a fitted effect of over 60% in size
Target sequence (O94782 whole entry, looked up): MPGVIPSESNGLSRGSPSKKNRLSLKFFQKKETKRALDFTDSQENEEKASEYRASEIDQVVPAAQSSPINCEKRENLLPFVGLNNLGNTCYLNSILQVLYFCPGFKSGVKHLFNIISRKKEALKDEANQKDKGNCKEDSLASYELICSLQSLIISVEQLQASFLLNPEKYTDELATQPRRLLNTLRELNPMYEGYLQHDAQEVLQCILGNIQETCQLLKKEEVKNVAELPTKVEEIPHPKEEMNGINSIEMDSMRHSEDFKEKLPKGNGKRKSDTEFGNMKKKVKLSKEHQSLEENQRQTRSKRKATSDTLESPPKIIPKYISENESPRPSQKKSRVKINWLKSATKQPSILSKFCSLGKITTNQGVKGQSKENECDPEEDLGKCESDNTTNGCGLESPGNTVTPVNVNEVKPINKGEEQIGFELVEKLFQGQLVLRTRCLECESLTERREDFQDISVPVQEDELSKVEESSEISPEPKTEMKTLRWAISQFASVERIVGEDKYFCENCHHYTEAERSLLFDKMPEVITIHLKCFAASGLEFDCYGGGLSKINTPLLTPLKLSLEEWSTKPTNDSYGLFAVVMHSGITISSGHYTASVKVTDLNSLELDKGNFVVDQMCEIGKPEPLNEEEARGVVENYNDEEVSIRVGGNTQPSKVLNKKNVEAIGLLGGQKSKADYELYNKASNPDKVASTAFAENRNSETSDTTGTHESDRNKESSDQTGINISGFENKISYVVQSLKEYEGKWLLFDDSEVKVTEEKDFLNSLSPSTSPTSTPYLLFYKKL
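High-throughput fluorogenic screen: 1nM USP1/UAF1 complex, Ub-Rho substrate 150nM final, 50mM HEPES pH 7.8 with 0.5mM EDTA, 0.1 mg/ml BSA, 1mM TCEP and 0.01% Tween-20.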
TrxR1 substrate = substrates of rat thioredoxin reductase 1 | Potency, µM (top dose mostly 114 µM), inactives show at the top dose activity change, negative = substrate turnover | hit rate 0.01% among 390,000 | purified TrxR1 substrate turnover, NADPH consumption readout | AID 588456 | O89049; also: potency is read from the fitted curve at half-maximal effect; nearly all actives have a fitted effect of over 50% in size
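Rat TrxR1, dispensed at 90 nM, was prereduced with 400 uM NADPH (final) for 5 min at ~22 deg C, then incubated with compound 15 min before 400 uM selenite. A first-read NADPH fluorescence drop versus no-compound background flagged substrates.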
GALK inhibitor = galactokinase (human) inhibition; hit rate 0.007% among 270,000; Potency, µM (doses to about 57.5 µM), for inactives: at the top dose activity change, negative = inhibition, most hits filed as inhibitors; AID 1868; P51570; Purified GALK, Kinase-Glo residual ATP luminescence; also: potency is read from the fitted curve at half-maximal effect
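Galactose (100 uM) and ATP (35 uM) were turned over by 5 nM GALK for 1 h at RT. Kinase-Glo Plus then converted the remaining ATP into a luminescent signal.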
FBPA coupling cs = counter-screen for Giardia aldolase inhibitors: coupling enzyme system; coupling enzyme system counterscreen, AmpLite Red fluorescence; activity change, negative = inhibition, % at 58.2 µM, hits read low; hit rate 0.67% among 290,000; AID 2472; in the data active = activity change below about -30%
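Counterscreen lacking aldolase: glyceraldehyde-3-phosphate coupling-enzyme reagent preincubated 10 min at RT with compound (at 57.5 uM final), then substrate/coupling system with AmpLite Red added; fluorescence read at 525/598 nm after 20 min RT.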
Starred values were filed as active, the others as inactive; u = inconclusive; x = no result given; ! = not active in a repeat; [ ] = dose if it differs, or a comment. Unless noted, calls follow the shape of the dose curve; as a rule, active = well fitted curve in the direction sought with a large enough effect; inconclusive = small, poorly fitted or top-dose-only effect, or another doubt; inactive = no such curve, though single readings can be large; an effect the other way counts as inactive or inconclusive. % is scaled to controls: 0 for no effect and ±100 for the full control effect.

SMILES	TrxR1 inh	USP1 inh	TrxR1 substrate	GALK inhibitor	FBPA coupling cs
O=[N+]([O-])c1ccc(-[n+]2ccc3ccccc3c2)c([N+](=O)[O-])c1	0.89µM*	u	-7%	x	x
O=C1S/C(=C\c2ccc(N3CCOCC3)o2)C(=O)N1Cc1ccc(F)cc1	2.5µM*	5.6µM*	-11%[57.1 µM]	-1%	-36*
C(=C\c1ccnc2ccccc12)/c1cccnc1	9%	x	-1%	x	x
CCCCn1c(N)c(C(=S)NC(=O)CC(C)C)c(=O)n(C)c1=O	56µM*	-17%	5%	1%	-2
CC(=O)Nc1ccc(/C=C/c2ccncc2)cc1	8%	x	18%	x	x
CC(=O)N(c1ccc(Cl)cc1)C1SC(=O)N(c2ccccc2)C1=O (stereo not given)	-4%	x	-4%	x	x
COc1cc(OC)c(OC)cc1/C=C/c1ccc2ccccc2[n+]1C	-13%	x	-13%	x	x
CC(=O)Nc1c2c3c(cccc3n(C)c1=O)C(=O)c1ccccc1-2	-20%	-14%	-6%	1%	2
COC(=O)c1ccccc1NC(=O)c1nc(S(=O)(=O)Cc2ccccc2F)ncc1Cl	u	-16%	8%	x	x
COc1ccc(NC(=O)c2ccccc2OCC(=O)Nc2ccc(Br)cc2)cc1	13%	x	5%	x	x
COc1cccc(C(=O)NC(=S)Nc2ccc(N(C)C)cc2)c1	20µM*	-16%	-15%	2%	2
Cn1ccsc1=NC(=O)c1ccc(Cl)c([N+](=O)[O-])c1	12%	-17%	2%	0%	-1
CC(=O)ON(C(C)=O)c1ccc(/C=C2\C=Cc3ccccc32)cc1	-8%	x	0%	x	x
C=C(C)C1(O)OC(=O)C=C1OC (stereo not given)	14µM*	u	5%	-2%	3
O=C(CC(NC(=O)c1ccccc1)c1ccccc1)OCc1nc(-c2cccc(Cl)c2)no1 (stereo not given)	14%	x	5%[0.0914 µM]	x	x
CCN1CCN(C(c2ccc(OC)cc2)c2c(O)cc(C)n(CCOC)c2=O)CC1 (stereo not given)	14µM*	u	-1%[57.1 µM]	x	x
COc1ccccc1NC(=O)CSc1nnc(N)s1	13µM*	-31%	-2%[57.1 µM]	x	x
CNc1ccccc(C(=O)/C=C/c2ccccc2OC)c1=O	8.9µM*	u	-11%	x	-30*
CN1C=CC2=C(C#N)C(N)C(C#N)(C#N)[C@H](c3ccccc3)[C@H]2C1 (stereo not given in full)	13%	-13%	40%	2%	-30*
CCCCCCCC/C=C/CCCCCCCC(=O)NCCOP(=O)(O)O	x	x	x	x	11
CCCCC1=CC2=C(OC(C)=O)C(=O)C(C)(OC(=O)c3ccc(Cl)nc3)C(=O)C2=CO1 (stereo not given)	x	x	x	x	1
CC(C)Sc1ncc(Cl)c(C(=O)Nc2ccc(S(=O)(=O)N(C)c3ccccc3)cc2)n1	18%	-30%	1%	x	x
CCCN(CCC)c1nc(N)nc(C#N)n1	19%[0.0914 µM]	x	-4%	x	x
COCC1CCN(Cc2c(C(=O)N3CCc4ccccc4C3)nc3ccc(Cl)cn23)C1 (stereo not given)	16µM*	-14%	5%	-3%	x
COc1ccc(OC)c([N+](=O)[O-])c1C(N)=O	-1%[57.1 µM]	-23%	2%[57.1 µM]	0%	-13
SMILES	TrxR1 inh	USP1 inh	TrxR1 substrate	GALK inhibitor	FBPA coupling cs
O=S(=O)(c1ccc(F)cc1)N1CCN(c2nc(-c3cccs3)nc3cc(Cl)ccc23)CC1	29%	x	7%	x	x
Cc1oc(-c2cccs2)nc1CS(=O)CC(=O)NC1CCCCCC1 (stereo not given)	5µM*	-16%	5%[57.1 µM]	1%	0
CC(C)N1C/C(=C/c2cccnc2)C(=O)/C(=C/c2cccnc2)C1	u	-22%	3%	x	2
O=C(/C=C/c1ccco1)NC(=S)Nc1ccccc1	45µM*	-11%	-12%	5%	1
NC(N)=NS(=O)(=O)c1ccc(NC(=S)NC(=O)c2ccccc2)cc1	50µM*	-18%	-11%	x	1
CCOc1ccccc1C1NC(c2ccc3c(c2)OCO3)=CC(c2ccccc2O)N1 (stereo not given)	-18%	x	6%[0.0914 µM]	x	x
O=[N+]([O-])c1cc(Cl)ccc1N1CCCC1	29%	-11%	-1%	13%	2
COc1cc(C=O)c([N+](=O)[O-])cc1OC	x	x	x	x	-61*
O=[N+]([O-])c1cc(Cc2ccccc2)cc(C=Nc2ccc(N3CCOCC3)cc2)c1O	-24%	25µM*	-7%	-1%	-4
COc1ccccc1Nc1nc(N)nc(CN2CCCCCC2)n1	14µM*	6%	7%[57.1 µM]	0%	0
C[C@H](NC(c1cccc2nc(O)c(O)nc12)P(=O)(O)O)c1ccc(Br)cc1 (stereo not given in full)	x	x	x	x	8
N#C/C(=C\c1cc(O)c(O)c(O)c1)C(N)=O	-17%	-5%	-20%	2%	-49*
COCC(=O)OC1CCn2c1nc1c2C(=O)C(C)=C(NC(C)=O)C1=O (stereo not given)	u	4.5µM*	-13%	x	x
COc1ccc(CNC(=O)c2sc3nc4n(c(=O)c3c2C)CCCCC4)cc1	7.1µM*	-12%	23%	x	x
O=C(O)c1c(C(=O)O)c2ccccc2[nH]c1=O	x	x	x	x	-33*
CCCCC1=CC2=CC(=O)C(C)(OC(=O)CC)C(=O)C2=CN1C1CCCC1 (stereo not given)	13%	-17%	-5%	3%	-33*!
CCCCNC(=O)c1ccc2nc(-c3ccco3)c(-c3ccco3)nc2c1	2.8µM*	-19%	-3%	-2%	-39*
O=C(CCC(=O)c1ccc(F)cc1)OCc1nnc(-c2ccc([N+](=O)[O-])cc2)o1	50µM*	-11%	-12%	x	x
O=C(CCl)N(c1ccccc1)c1c[nH]c2ccccc12	2.2µM*	-14%	2%	-11%	2
O=C(C[N+]12CCCc3cccc(c31)CCC2)c1ccccc1	u	x	-3%	x	x
CC1(C(=O)N/N=C/c2ccc([N+](=O)[O-])o2)CC1(Br)Br (stereo not given)	45µM*	-4%	-7%	3%	-2
CCOCCCn1c(=N)c(C(N)=S)cc2c(=O)n3cccc(C)c3nc21	73%	-16%	354%	4%	-45*
COc1ccc(C(C(=O)NC2CCCCC2)N(C(=O)CCl)c2ccc(OC)cc2)cc1 (stereo not given)	-26%	-14%	-12%	1%	-2
Oc1c(Cl)cc(Cl)c2c1NCCC2	2.2µM*	-24%	-7%	0%	-48*
O=c1cc(O)n(C2CCCCCC2)c(=O)[nH]1	-12%	-16%	8%	-2%	7
O=[N+]([O-])c1ccc2c(c1Nc1ccccc1)=NC1(CCCCC1)N=2	3%	-2%	3%	3%	-21

Screening results deposited in PubChem BioAssay by National Center for Advancing Translational Sciences (NCATS).
